Assay results reported in the supplement of paper PMC3842684.

Each compound was assayed on P. falciparum NF54-pfs16-GFP late (IV-V) stage gametocytes (assay: relative % inhibition of viable gametocyte number; higher = more gametocytocidal). Conditions: 5 µM; stage: late (IV-V) gametocyte; incubation 72 h.
How it was run: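 Viable gametocytes were counted by confocal imaging as elongated GFP objects carrying MitoTracker Red signal above a cut-off, after 72 h of compound exposure (5 or 0.5 µM) at 37°C in 5% CO2 and 5% O2 and overnight staining. The NF54 pfs16-GFP gametocytes had been magnet-isolated at early (I/IIa, day 2) or late (day 8) stage and plated at 10% parasitaemia, 0.1% haematocrit in 384-well poly-D-lysine imaging plates. Relative inhibition was normalised to vehicle and positive-control wells within each plate.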

| Compound | relative % inhibition [%] |
| --- | --- |
| CCC(O)c1ccc(Br)cc1NC(=O)c1cccc(Cl)c1 (centres undefined) | 28.6 |
| Cc1c(C)n(Cc2ccc(F)cc2)c2ccc(C(=O)NCc3ccco3)cc12 | 21.7 |
| Nc1ccn(C2O[C@H](CO)[C@@H](O)[C@H]2O)c(=O)n1 (some centres undefined) | -10.9 |
| c1ccc(-c2ccc(-c3nc4ccccc4[nH]3)cc2)cc1 | 5.71 |
| OC(CNCC1CCCO1)Cn1c2ccc(Cl)cc2c2cc(Cl)ccc21 (centres undefined) | 75.6 |
| Nc1ccc(-c2nc3cc(Cc4ccc5[nH]c(-c6ccc(N)cc6)nc5c4)ccc3[nH]2)cc1 | 85.1 |
| O=C1C2=C(Nc3ccccc3SC2c2ccccc2)c2ccccc21 (centres undefined) | 55.8 |
| CN(C)c1ccc(-c2nc3cc(N)ccc3[nH]2)cc1 | -10.8 |
| CC1CCN(Cc2ccc(NC(=O)c3cc4ccc5cccnc5c4[nH]3)cc2)CC1 | 12 |
| COC(=O)c1ccc(C2C3=C(O)CC(c4ccc(F)cc4)CC3=Nc3ccccc3N2C(=O)c2ccccc2)cc1 (centres undefined) | 98.4 |
| O=C(Nc1ccc(Br)cc1)Nc1cccc(Cl)c1 | -6.59 |
| O=C1c2ccc3c4c(ccc(c24)C(=O)N1CCCCO)C(=O)N(CCCCO)C3=O | 4.35 |
| O=C(NC1CCN(Cc2ccccc2)CC1)c1cc(C(=O)NC2CCN(Cc3ccccc3)CC2)cc(C(=O)NC2CCN(Cc3ccccc3)CC2)c1 | 31.9 |
| FC(F)(F)c1cccc(Nc2nc3ccccc3nc2Nc2cccc(C(F)(F)F)c2)c1 | 103 |
| COc1ccc(OC)c(C2C3=C(CC(C)(C)CC3=O)N(c3ccc(Cl)c(Cl)c3)C3=C2C(=O)CC(C)(C)C3)c1 | 79.2 |
| COc1ccc(C=C2SC(=N)N(c3ccccc3OC)C2=O)cc1 | 67.5 |
| O=C(CCc1ccccc1)c1ccccc1OCC(O)CN1CCCCC1 (centres undefined) | 48.2 |
| CCOc1cc2c(cc1OCC)C(c1cc(Cl)ccc1O)NCC2 (centres undefined) | 26.7 |
| COc1ccc(-n2ccnc2SCC(=O)Nc2cc(C)ccc2C)c(OC)c1 | 15.9 |
| COc1ccc(C)c2sc(N(Cc3cccnc3)C(=O)c3ccc(C#N)cc3)nc12 | 7.81 |

| Compound | relative % inhibition [%] |
| --- | --- |
| COc1ccc(C(=O)C2CC2c2ccc(Cl)cc2)cc1 (centres undefined) | 48.3 |
| CCc1ccc(Nc2cc(C)nc3nc(C)nn23)cc1 | 16.9 |
| COc1ccc(NC(=O)C2c3ccccc3C(=O)N(CC(C)C)C2c2cccs2)cc1Cl (centres undefined) | 66 |
| COc1ccc(C(C)=O)cc1N1C(=O)C2C(C1=O)C1(c3ccccc3)C(=O)C2(c2ccccc2)C(c2ccc(C)cc2)=C1c1ccc(C)cc1 (centres undefined) | 73.1 |
| CCN(CC)c1ccc(NC(=O)c2cccs2)cc1 | 43.6 |
| O=C1c2ccccc2-c2nnc(-c3ccc(Br)cc3)cc21 | 88.5 |
| CCOC(=O)c1cnc2ccc(OC)cc2c1NCc1ccccc1 | 2.07 |
| COc1ccc(CCN2C(=O)c3[nH]nc(-c4cc(Cl)c(C)cc4O)c3C2c2ccccc2F)cc1 (centres undefined) | 51.9 |
| Cc1ccc(N2C3c4ccccc4N(S(=O)(=O)c4ccc(C)cc4)C2c2ccccc2N3S(=O)(=O)c2ccc(C)cc2)cc1 | 98.9 |
| COc1cccc(Nc2nc(NCCO)c3ccccc3n2)c1 | 50.8 |
| COc1cc(-c2nc(-c3ccc(Sc4ccccc4)cc3)c(-c3ccccc3)[nH]2)cc(OC)c1O | -21 |
| CCOC(=O)c1c(NC(=O)c2ccccc2)sc2c(O)c(CN(CC)CC)ccc12 | 89.6 |
| Cc1cc(N(C)C)nc(Nc2ccc(NC(=O)Nc3ccccc3)cc2)n1 | 1.55 |
| COc1ccc(-c2nonc2NC(=O)c2cccc(C)c2)cc1OC | -9.12 |
| CN1CCN(c2c3c(c(C#N)c4nc5ccccc5n24)CCC3)CC1 | -8.14 |
| Nc1nc(Nc2cccc(F)c2)nc2ccccc12 | 2.78 |
| Cc1cc(NC(=O)c2ccc(-c3ccccc3)cc2)no1 | 36.8 |
| COc1ccc(C2c3ccc4ccccc4c3Oc3ncn(CCCn4ccnc4)c(=N)c32)cc1OC (centres undefined) | 74.6 |
| Brc1ccc(Nc2nc3ccccc3nc2Nc2ccc(Br)cc2)cc1 | 102 |
